LGR2 antag – inhibitors of bursicon-induced LGR2 CRE-luciferase signal, primary screen, cell-based, HEK293, CRE-luciferase reporter, bursicon stimulation | Drosophila bursicon receptor LGR2 (rickets) | bursicon-stimulated, 4 h | inhibition, % at 9.99 µM | actives 0.35% (n = 380,000);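 active = drop in luminescence signal, shown as inhibition above about 50% in the replicate tests, limit read from the data, passing the limit was not always enough; inconclusive = probably only some replicates passing the limit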;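 also: agonist challenge used bursicon conditioned medium at about half maximal strength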
LMP1 NFkB inh – EBV LMP1-driven NF-kappaB luciferase reporter inhibitors, primary screen, cell-based, luminescence, single point; LMP1-induced NF-kappaB luciferase reporter cells; inhibition, % at 12.5 µM; actives 0.69% (n = 350,000); in the data active = inhibition above about 41%; inconclusive = no clear call, values can overlap the other calls;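 also: 0% = neutral control wells and 100% = reference inhibitor control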
HSF1 activator – HSF-1 activators, primary screen, NIH3T3-HGL cells, MG132 stress, luminescence, single point | NIH3T3-HGL HSF-1 luciferase reporter, 8 h; 100% = twice DMSO control signal | activation, % at 9 µM | actives 1.7% (n = 300,000) | AID 504408, 2011;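 active = mean replicate activation of at least 50% with a set share of replicates each reaching 50%; inconclusive = only one of those two conditions met; inactive = mean below 50% and too few replicates reaching it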;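 also: 0% = median of the neutral control wells and 100% = twice that signal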
HSF1 inh – HSF1 inhibitors in luciferase reporter cells, primary screen, cell-based, NIH3T3, luminescence. NIH3T3-HGL HSE-luciferase, MG132-induced, luminescence 8 h; stronger effect = lower value. actives 0.77% (n = 300,000). activity change, negative = inhibition, % at 7.5 µM (by protocol);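 active = more than half of replicate wells show activity change below -50%, luminescence cut by over half; inconclusive = some wells, but at most half, below -50%; inactive = no replicate well below -50%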;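 also: luciferase reports HSF-1 transcriptional activity via heat shock element; 0% = median of DMSO wells and -100% = zero luminescence signal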
TROY signal inh – inhibitors of TROY-driven NF-kB signaling, primary screen, Q293 LMP1-TROYcd cells, NF-kB luciferase, uHTS | Q293 LMP1-TROYcd NF-kB luciferase reporter, 4 h | inhibition, % at 10 µM | actives 0.98% (n = 360,000) | AID 1347056, 2019;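 active = compounds whose plate-normalised and pattern-corrected inhibition of the luciferase reporter signal at the single screening dose is 50% or more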
TWEAK Fn14 block – inhibitors of TWEAK-Fn14 signaling, primary screen, luciferase reporter cells, uHTS. AID 1159606, 2016. actives 2% (n = 360,000). TWEAK-stimulated Fn14 reporter cells, luciferase luminescence, 8 h. inhibition, % at 10 µM; in the data active = inhibition above about 50%
The depositor's hits bear a star; u = inconclusive; x = not tested or not shown. Most compounds without a hit are left out; they make up all but 3.6% or so of the library.

SMILES | LGR2 antag | LMP1 NFkB inh | HSF1 activator | HSF1 inh | TROY signal inh | TWEAK Fn14 block
COCC(=O)N(C)C[C@H]1Oc2cc(C#Cc3cccnc3)ccc2S(=O)(=O)N([C@H](C)CO)C[C@@H]1C | 11 | x | x | x | x | x
COc1ccc(C(NC(C)=O)c2cc(Cl)c3cccnc3c2O)cc1OC (stereo unspecified) | -11 | -5 | -18 | -5 | -1 | 10
COc1ccc(N2C(=O)C(Cl)=C(N3CCOCC3)C2=O)cc1 | 5 | 1 | 4 | -3 | -2 | -5
CCCOc1ccc(/C=N/Nc2ccc(C(=O)O)cc2)c(OCCC)c1 | -5 | -4 | -52 | -56* | 15 | -1
Cc1ccccc1-n1c(C)nc2ccccc21 | x | -1 | -61 | -53* | 10 | 2
COc1cccc(NC(=O)N2CC3(C2)[C@H](c2ccccc2)[C@@H](CO)N3C(=O)C2CCCC2)c1 | -6 | x | x | x | x | x
CCC(=O)Nc1ccc2c(c1)C(=O)N(C)[C@@H]1CC[C@@H](CC(=O)N3CCc4ccccc4C3)O[C@@H]1CO2 | -5 | x | x | x | x | x
CNC(=O)C[C@H]1CC[C@H]2[C@H](COc3ccc(NC(=O)C4CC4)cc3C(=O)N2C)O1 | 7 | x | x | x | x | x
Cc1cccc(C)c1NC(=O)CN(C)C(=O)c1ccc(-c2cccc(C(F)(F)F)c2)o1 | -3 | 55* | 12 | -3 | 1 | -16
C[C@H](CO)N1C[C@H](C)[C@H](CN(C)C)Oc2cc(-c3ccc(F)cc3)ccc2S1(=O)=O | 7 | x | x | x | x | x
COc1ccc2c3c(n(C)c2c1)[C@H](CO)N(C(=O)C1CC1)CC31CN(C(=O)C2CCOCC2)C1 | -4 | x | x | x | x | x
S=C(NN=C1C2CC3CC(C2)CC1C3)Nc1ccccc1 | x | 65* | -43 | -38 | 75* | 94*
O=C(NCC[C@@H]1CC[C@@H](NC(=O)c2ccc3c(c2)OCO3)[C@H](CO)O1)Nc1cc(F)ccc1F | 9 | x | x | x | x | x
C=CCn1c(C)nnc1SCC(=O)Nc1nc(C)c(C(=O)N(C)C)s1 | -13 | -2 | -81 | -76* | 2 | -9
CO[C@H]1CN(C)C(=O)c2ccc(NS(=O)(=O)c3cccc(F)c3)cc2OC[C@H](C)N(C(=O)Cc2cccnc2)C[C@@H]1C | 27 | x | x | x | x | x
Cc1ccc(OCc2nc(-c3ccccc3)no2)c(C)c1 | x | -82 | 109* | 56 | -43 | -39
CN(C)c1ccc(-c2c(-c3ccc4c(c3)OCO4)noc2-c2ccsc2)cn1 | x | -8 | 21 | 25 | -45 | -52
N/C(=N\OC(=O)COc1ccc(Cl)cc1Cl)c1ccccn1 | u | 4 | 74* | 28 | 26 | 56*
CCn1c(SCC(=O)N2CCOCC2)nc2oc3c(Cl)cc(Cl)cc3c(=O)c2c1=O | x | x | 121* | 66 | x | x
CN(C(=O)CCNC(=O)Cn1cnc2ccccc2c1=O)c1ccccc1F | 5 | 3 | -91 | -89* | 11 | 15
Cc1csc(NC(=O)CSc2nsc(SCC(=O)Nc3nc(C)cs3)c2C#N)n1 | x | -8 | 44 | 22 | 57* | 47
CCCNC(=O)N1CC2(CN(C(=O)COC)C2)c2c(n(C)c3cc(OC)ccc23)[C@@H]1CO | -5 | x | x | x | x | x
COc1ccc(/C=N/NC(=O)c2cccnc2)cc1CN1CCCc2ccccc21 | 5 | -1 | -2 | 3 | 6 | 30
COC(=O)C1=C(C)OC(N)=C(C#N)C1c1ccccc1 (stereo unspecified) | x | 2 | -2 | -6 | -2 | -15
CC(=O)NC(CCS(C)(=O)=O)C(=O)Nc1c(F)cccc1F (stereo unspecified) | 23 | 72* | -3 | -3 | -5 | -7
SMILES | LGR2 antag | LMP1 NFkB inh | HSF1 activator | HSF1 inh | TROY signal inh | TWEAK Fn14 block
Cc1ccc(-c2noc(-c3cccs3)n2)cc1 | 70* | -29 | 30 | 11 | -22 | 22
O=C(c1ccc2c(=O)n(CCc3ccccc3)c(=O)[nH]c2c1)N1CCN(c2ccccc2)CC1 | x | -12 | 18 | 5 | 35 | 38
O=C(CCCn1c(=S)[nH]c2ccc(Br)cc2c1=O)NCC1CCCO1 (stereo unspecified) | x | -4 | 72* | 25 | 3 | -6
COc1ccc(S(=O)(=O)Nc2cccc3c2O[C@H](CN(C)C(=O)Nc2c(C)noc2C)[C@H](C)CN([C@H](C)CO)C3=O)cc1 | 4 | x | x | x | x | x
COC(=O)C[C@H]1CC[C@H]2[C@@H](COc3ccc(NS(=O)(=O)c4ccccc4Cl)cc3C(=O)N2C)O1 | -1 | x | x | x | x | x
COc1ccc(CNc2ccc(Br)cc2)cc1 | -43 | -11 | 17 | 16 | -61 | -31
O=c1cc(-c2ccc(O)cc2)oc2c1ccc1ccccc12 | -22 | -2 | x | x | 63* | 38
CO[C@H]1CN(C)C(=O)c2cc(NC(=O)C3CCC3)ccc2OC[C@@H](C)N(Cc2ccncc2)C[C@H]1C | 9 | x | x | x | x | x
Cc1nc(S(=O)(=O)Nc2ccc3c(c2)OCCO3)cn1C | -7 | 4 | -7 | -7 | 11 | 8
Cc1noc(C)c1NC(=O)N(C)C[C@H]1Oc2ccc(NC(=O)C3CC3)cc2CC(=O)N([C@H](C)CO)C[C@@H]1C | 0 | x | x | x | x | x
O=C(N/N=C/c1ccc(-c2cccc([N+](=O)[O-])c2)o1)c1ccccc1O | 0 | 3 | 58* | 25 | 45 | 0
c1ccc(Cn2nnnc2C(c2cccs2)N2CCc3ccccc3C2)cc1 (stereo unspecified) | x | 9 | 177* | 135 | 13 | 6
CCOc1ccc(-n2nnnc2-c2nc3ccccc3s2)cc1 | 27 | 3 | -65 | -57* | 62* | 74*
O=C(CN1CCN(S(=O)(=O)c2ccccc2)CC1)NC(=O)NCc1ccco1 | 14 | 5 | -5 | -1 | -10 | 94*
CCC(=O)N1[C@@H]2c3ccc(-c4ccncc4)c(=O)n3C[C@H]1[C@H](CO)[C@H]2C(=O)N1CCc2ccccc2C1 | -11 | x | x | x | x | x
C/C(=N\OCc1cccc(C(=O)O)c1)c1ccc(Cl)cc1 | 100* | x | 11 | 7 | -73 | -4
Cc1ccc(Nc2nc(-c3c(C)nc4ccccn34)cs2)cc1 | 13 | -2 | -11 | -9 | 59* | 95*
CSc1nc2ccccc2n1CC(=O)Nc1ccccc1 | x | -2 | 17 | -2 | -4 | -3
COc1ccc2c(c1)CCc1c(C(=O)NC3CCCCC3)noc1-2 | -28 | -37 | 45 | 23 | -45 | -16
C[C@@H]1CCCCO[C@@H](CN(C)S(=O)(=O)c2ccc(Cl)cc2)[C@H](C)CN([C@@H](C)CO)C(=O)c2cc(NC(=O)Nc3ccc4c(c3)OCO4)ccc2O1 | 3 | x | x | x | x | x
C[C@H]1CN([C@@H](C)CO)C(=O)c2cccc(NC(=O)C3CC3)c2O[C@H]1CN(C)C(=O)NC1CCCCC1 | 9 | x | x | x | x | x
Nc1[nH]n(-c2ccccc2)c(=O)c1N=Nc1ccc2c(c1)OCCO2 | 36 | -68 | -24 | -8 | 51* | 68*
CCCn1nc([N+](=O)[O-])c(C(C#N)c2nc3ccccc3s2)c(Cl)c1=O (stereo unspecified) | 26 | -2 | 60* | 46 | 46 | 77*
COCCn1c(C)cc(C(=O)COC(=O)c2ccc(-n3nc(C)cc3C)cc2)c1C | x | 7 | 60* | 14 | 25 | 10

Screening results (PubChem)
